# Data reported in PubChem BioAssay (NCATS).
# Values joined by “and” are separate entries in the source; they are usually repeats but may differ in a detail not shown here. Equal values may be shown once. Records with an inconclusive call do not appear. A number with no mark means an inactive call. Calls come from the whole dose curve; as a rule, active = well fitted activation curve with a large enough effect; inconclusive = small, poorly fitted or top-dose-only effect; inactive = no such curve, though single readings can be large or run the other way.
# Target: Cellular tumor antigen p53 (Homo sapiens) (UniProt P04637)
# Assay: Primary qHTS for small molecule compounds that upregulate eGFP-tagged delta133p53alpha (in N-terminal) cells. (AID 2060322);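 note: series mostly up to about 56 µM; 0% = DMSO vehicle and 100% = reference activator; nearly all actives have a fitted effect of over 75% in size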
# Settings: NCI-H358 eGFP-delta133p53alpha fluorescence, 24 h; activation: active compounds read high
# Outline: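 NCI-H358 cells pre-induced 24 h with 10 ng/ml doxycycline to express N-terminal eGFP-delta133p53alpha, then dosed 24 h at 37C without doxycycline; fixed, Hoechst-stained, GFP intensity by laser scanning cytometry, normalized to DMSO (0%) and 57.5 uM 5-azacytidine (100%).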
# Cellular tumor antigen p53 (Homo sapiens), sequence (P04637 whole entry, looked up): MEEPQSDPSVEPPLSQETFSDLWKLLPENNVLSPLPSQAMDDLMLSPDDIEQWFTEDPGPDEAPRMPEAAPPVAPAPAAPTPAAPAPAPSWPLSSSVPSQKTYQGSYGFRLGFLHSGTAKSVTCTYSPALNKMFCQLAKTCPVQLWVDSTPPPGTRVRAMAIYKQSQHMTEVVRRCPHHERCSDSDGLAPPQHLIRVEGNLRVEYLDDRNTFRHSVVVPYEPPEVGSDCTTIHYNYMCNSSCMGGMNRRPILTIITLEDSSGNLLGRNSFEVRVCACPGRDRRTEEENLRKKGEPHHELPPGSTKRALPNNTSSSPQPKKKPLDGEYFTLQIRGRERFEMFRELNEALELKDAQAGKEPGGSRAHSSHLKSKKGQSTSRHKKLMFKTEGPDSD
row,SMILES,activation
1,COc1ccc2c(c1)[C@]13CCCCC1C(C2)N(C)CC3 (stereo not given in full),8.01%
2,C[C@H]([C@H](O)CCC(C)(C)O)[C@H]1CC[C@@]2(O)C3=CC(=O)[C@@H]4C[C@@H](O)[C@@H](O)C[C@]4(C)[C@@H]3CC[C@]12C,-1.72%
3,CC(C(=O)c1ccccc1)N(C)C (stereo not given),22.6%
4,O=c1n(Cl)c(=O)n(Cl)c(=O)n1Cl,6.21%
5,O=C1c2ccccc2C(=O)c2ccccc21,0%
6,Cc1ccc(-c2nc3ccc(C)cn3c2CC(=O)N(C)C)cc1,-32.2%
7,COc1cc(CC(C)N)cc(OC)c1OC (stereo not given),-10.7%
8,N[C@@H](Cc1ccc(Oc2cc(I)c(O)c(I)c2)c(I)c1)C(=O)O,11.7%
9,NP(N)(=O)NC(=O)c1ccc(F)cc1,-15.1%
10,CN(C)CCc1ccc(O)cc1,-14.3% and -6.21%
11,CC(C)NCC(O)c1ccccc1Cl (stereo not given),21.8%
12,c1ccc(CCCN2CCN(CCOC(c3ccccc3)c3ccccc3)CC2)cc1,1.41% and -30.2%
13,CCS(=O)(=O)C(C)(C)S(=O)(=O)CC,-5.86%
14,COP(=O)(OC)C(O)C(Cl)(Cl)Cl (stereo not given),-2.51%
15,FC(F)(F)c1cccc(C2=CCN(CCc3ccc4ccccc4c3)CC2)c1,-5.08%
16,COC1=CC(C)=C[C@@H](C)[C@@H](O)[C@@H](C)CC(C)=CC=C[C@H](OC)[C@H]([C@@H](C)[C@@H](O)[C@H](C)[C@@]2(O)C[C@@H](O)[C@H](C)[C@@H](C(C)C)O2)OC1=O,6.87%
17,C=C[C@@H]1CN2CCC1C[C@H]2[C@H](O)c1ccnc2ccccc12 (stereo not given in full),-4.83%
18,Nc1ccc(Cl)cc1,-6.21%
19,CC(CC(C(N)=O)(c1ccccc1)c1ccccc1)N(C)C (stereo not given),-9.6%
20,COC1CC(=C(c2cccs2)c2cccs2)C[N+](C)(C)C1 (stereo not given),-5.86%

row,SMILES,activation
1,COc1cc(CC(C)N)c(OC)cc1Br (stereo not given),43.5%
2,c1cc2ccc3cccc4ccc(c1)c2c34,0%
3,C=C1C[C@H]2[C@H]3CCC(=O)[C@@]3(C)CC[C@@H]2[C@@]2(C)C=CC(=O)C=C12,3.97%
4,c1cc2c(cc1[C@H]1OC[C@H]3[C@H]1CO[C@H]3c1ccc3c(c1)OCO3)OCO2,13.9%
5,CCC(COC(=O)c1cc(OC)c(OC)c(OC)c1)(c1ccccc1)N(C)C (stereo not given),-7.34%
6,CN1CCC(O)(c2ccc(F)cc2)C(C(=O)c2ccc(F)cc2)C1 (stereo not given),-14.1%
7,C[C@]12CCC(=O)C(O)=C1CC[C@@H]1[C@H]3CCC(=O)[C@@]3(C)CC[C@@H]12,-8.48%
8,CS(=O)(=O)c1ccc(C(=O)C2C(=O)CCCC2=O)c([N+](=O)[O-])c1,-5.86%
9,O=C1CN2CCOC2(c2ccccc2Cl)c2cc(Cl)ccc2N1 (stereo not given),14.2%
10,CC1COC2(c3ccccc3Cl)c3cc(Cl)ccc3NC(=O)CN12 (stereo not given),28.5%
11,Clc1ccc(CO/N=C(\Cn2ccnc2)c2ccc(Cl)cc2Cl)c(Cl)c1,-8.37%
12,Nc1ccc([As](=O)(O)O)cc1,-5.02%
13,CCOP(=O)(NC(C)C)Oc1ccc(SC)c(C)c1 (stereo not given),10.7%
14,C=C[C@@H]1CN2CCC1C[C@@H]2[C@@H](O)c1ccnc2ccccc12 (stereo not given in full),-22.8%
15,CCCCCCC(=O)CCCCCC/C=C/C[C@@H](O)[C@H](O)[C@@](N)(CO)C(=O)O,5.86%
16,C[C@H](N)[C@H](O)c1ccc(O)c(O)c1,-36.8%
17,Cc1ccc(N=CN(C)C=Nc2ccc(C)cc2C)c(C)c1,13%
18,C=CC[C@]1(O)CC[C@H]2[C@@H]3CCC4=CC(=O)CCC4=C3C=C[C@@]21C,-4.18%
19,CCN[C@@H](C)Cc1ccccc1,-10.7%
20,CC(Cc1ccccc1)NCCCCl (stereo not given),-27.6%
